In the library only some 2.8% were active in any assay of this set; here they are far more common.
SENP6 block – SENP6 protease inhibition. 330,000 compounds, 1.8% hits. inhibition, % at 10 µM. Recombinant SENP6 catalytic domain, aminoluciferin luminescence;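 active = inhibition above about 50% at the single tested dose, limit read from the data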;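 also: plate controls were DMSO wells with enzyme for no effect and DMSO wells lacking enzyme for full effect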
HSP90 inh – inhibitors of HSP90 luciferase refolding in rabbit reticulocyte lysate; luciferase refolding luminescence, 3 h; inhibition, % at 5.6 µM; 290,000 compounds, 0.91% hits; AID 1789;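 active = inhibition above the screen-wide mean plus 3 SD, computed separately per campaign, cut at about 16% in these data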;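 also: 0% = DMSO wells and 100% = 60 µM geldanamycin wells; inhibitors lower the luminescence because luciferase stays unfolded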
SENP7 inh – inhibitors of human SENP7 protease | AID 434973 | recombinant SENP7, Z-RLRGG-aminoluciferin luminescence, 40 min | 330,000 compounds, 1.5% hits | inhibition, % at 5 µM | Q9BQF6;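 active = inhibition above about 50% at the single test dose, limit read from the data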;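 also: plate controls were DMSO with enzyme for no effect and no enzyme buffer wells for full effect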
Target sequence (Q9BQF6 706-1050 limits assumed): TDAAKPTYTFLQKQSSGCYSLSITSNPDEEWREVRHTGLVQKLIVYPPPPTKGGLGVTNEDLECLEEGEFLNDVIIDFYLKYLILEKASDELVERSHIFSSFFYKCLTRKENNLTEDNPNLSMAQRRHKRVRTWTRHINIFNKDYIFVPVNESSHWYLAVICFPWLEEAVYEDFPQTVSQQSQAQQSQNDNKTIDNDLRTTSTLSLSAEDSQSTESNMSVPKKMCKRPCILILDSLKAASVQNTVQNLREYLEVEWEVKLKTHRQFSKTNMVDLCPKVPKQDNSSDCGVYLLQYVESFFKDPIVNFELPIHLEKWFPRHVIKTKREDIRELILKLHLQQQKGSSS
SENP8 block-1 – inhibitors of human SENP8 protease; Q96LD8; inhibition, % at 10 µM; purified SENP8, Z-RLRGG-aminoluciferin cleavage, luminescence; 330,000 compounds, 1.2% hits; in the data active = inhibition above about 50%
SENP8 block-2 – SENP8 (human) protease inhibition | Q96LD8 | recombinant SENP8, Nedd8 substrate fluorescence | inhibition, % at 20 µM | 360,000 compounds, 0.64% hits; in the data active = inhibition mostly above about 40%, no sharp cut-off; inactive = mostly below about 27%
Platelet DG rel – modulates dense granule release in human platelets. human platelet-rich plasma, SFLLRN dense granule ATP release, luminescence. inhibition, %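 (compounds screened at 7.5 µM in platelet-rich plasma)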. 300,000 compounds, 0.22% hits;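 active = mean replicate score, as percent of positive control, at or above 50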
HSP90 inh confirm – confirmation of HSP90 inhibitors; shares compounds with HSP90 inh; rabbit reticulocyte lysate, luciferase refolding luminescence, 3 h; inhibition, % at 5.9 µM; 2,300 compounds, 64% hits; in the data active = inhibition above about 18%;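 also: 0% = vehicle wells and 100% = reference inhibitor wells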
luciferase ctr – blocks native firefly luciferase in HSP90 counter-screen | shares compounds with HSP90 inh | purified native firefly luciferase, luminescence | inhibition, % at 5.9 µM | 2,300 compounds, 48% hits | AID 1847;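 active = inhibition above the mean inhibition of all tested sample wells plus 3 SD, cut at about 10% in these data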;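 also: 0% = DMSO with luciferase and 100% = wells lacking luciferase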
SENP8 confirm – human SENP8 inhibition, confirmed | Recombinant SENP8, Z-RLRGG-aminoluciferin luminescence, 60 min | shares compounds with SENP7 inh | inhibition, % at 12.5 µM | 6,200 compounds, 40% hits;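 active = mean inhibition across replicates above about 50%, limit read from the data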
SENP6 conf – human SENP6 inhibition, confirmed | AID 488915 | shares compounds with SENP7 inh | recombinant SENP6, Z-RLRGG-aminoluciferin luminescence | 6,200 compounds, 58% hits | inhibition, % at 12.5 µM
SENP7 conf – confirmation of human SENP7 protease inhibitors | shares compounds with SENP7 inh | recombinant SENP7, Z-RLRGG-aminoluciferin luminescence, 40 min | inhibition, % at 12.5 µM | 6,200 compounds, 69% hits | AID 488917
Casp3 select – caspase-3 inhibition (SENP selectivity assay); shares compounds with SENP7 inh; inhibition, % at 12.5 µM; 6,200 compounds, 60% hits; purified caspase-3, Z-DEVD-aminoluciferin luminescence, 60 min;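 active = mean inhibition above about 50%, limit read from the data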;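 also: plate controls were enzyme with DMSO for no effect and wells without caspase-3 for full effect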
Target sequence (P42574 28-227 limits assumed): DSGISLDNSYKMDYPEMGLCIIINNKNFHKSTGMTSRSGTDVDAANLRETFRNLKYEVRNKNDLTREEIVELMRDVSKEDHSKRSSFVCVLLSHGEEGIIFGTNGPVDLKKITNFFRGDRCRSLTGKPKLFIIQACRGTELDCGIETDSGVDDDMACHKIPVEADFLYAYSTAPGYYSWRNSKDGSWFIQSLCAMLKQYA
Luc interf – counter-screen for SENP inhibitors: luminescence interference; AID 488919; 6,200 compounds, 39% hits; inhibition, % at 12.5 µM; Pre-incubated SENP8/Z-RLRGG-aminoluciferin, luciferase luminescence interference; shares compounds with SENP7 inh;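 active = mean inhibition above about 50% when retested at one dose, limit read from the data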;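 also: plate controls were DMSO wells with completed reaction for no effect and substrate without enzyme for full effect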
An asterisk follows results filed as active; ? = inconclusive; nt = no result shown.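 The calls were made as follows, unless noted: active = mean inhibition above about 50% in the one-dose retest (limit read from the data); inactive = the rest.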

SMILES	SENP6 block	HSP90 inh	SENP7 inh	SENP8 block-1	SENP8 block-2	Platelet DG rel	HSP90 inh confirm	luciferase ctr	SENP8 confirm	SENP6 conf	SENP7 conf	Casp3 select	Luc interf
Cc1cc(C(=O)Nc2ccc3c(c2)OCO3)cs1	64*	20*	73*	50	3	7	12	-14	70*	72*	93*	86*	75*
COC(=O)c1ccc(NC(=S)Nc2ccccn2)cc1	-14	2	-8	-5	2	1	nt	nt	nt	nt	nt	nt	nt
O=C(O)CSc1cc(NS(=O)(=O)c2cccc([N+](=O)[O-])c2)c2ccccc2c1O	nt	9	nt	nt	12	5	nt	nt	nt	nt	nt	nt	nt
CC(=O)c1sc(NC(=O)c2ccco2)nc1-c1ccccc1	5	-2	-11	-15	3	-7	nt	nt	nt	nt	nt	nt	nt
O=C(O)c1ccc(N/N=C/c2ccc3c(c2)OCO3)cc1	97*	82*	100*	98*	-244	86*	94*	88*	99*	100*	103*	98*	98*
CC(C)(C)c1ccc(C(=O)O/N=C(\N)c2ccccc2)cc1	93*	69*	95*	90*	10	?	25*	20*	96*	96*	102*	92*	39
CCOc1ccc(N(C)S(=O)(=O)c2c[nH]c(C(=O)OC)c2)cc1	-1	-2	-3	8	3	3	nt	nt	nt	nt	nt	nt	nt
CSc1ccc(NC(=O)Nc2cc(C)ccn2)cc1	49	14	78*	29	18	nt	55*	49*	13	30	31	35	11
COc1ccc(C(=O)CC(=O)c2ccc(OC)cc2)cc1	9	3	-5	2	-258	-11	nt	nt	nt	nt	nt	nt	nt
COc1ccc(NC(=O)N2CCc3ccccc32)cc1	95*	19*	96*	86*	13	53*	37*	23*	93*	93*	99*	94*	91*
COc1ccccc1Nc1ncccc1C(=O)O	-9	0	-5	-10	13	-6	nt	nt	nt	nt	nt	nt	nt
Cc1ccc(S(=O)(=O)N2CCN(C(=O)CNC(=O)c3sc4ccccc4c3Cl)CC2)cc1	-15	nt	8	-8	1	-3	nt	nt	nt	nt	nt	nt	nt
COc1ccc(C(C[N+](=O)[O-])c2c(C)[nH]n(-c3ccccc3)c2=O)cc1 (stereo unspecified)	65*	26*	61*	48	84*	-5	50*	-9	18	60*	36	0	0
CSc1ncccc1C(=O)OCC(=O)Nc1ccc(N2CCOCC2)cc1	-15	nt	-12	-8	11	nt	nt	nt	nt	nt	nt	nt	nt
Cc1cc(NC2CCCC2)n2ncc(-c3ccccc3)c2n1	77*	59*	83*	71*	-314	-1	71*	70*	80*	84*	93*	62*	32
COc1cc(C)c(C(=O)Oc2cc(C)c(C(=O)O)c(O)c2C)c(O)c1C(=O)O	-3	nt	-1	2	-70	-4	nt	nt	nt	nt	nt	nt	nt
CCOC(=O)[C@]12CCC=C1N(CCC1=CCCCC1)C(=O)[C@H](CC(=O)NCCCN1CCCC1=O)C2	nt	nt	nt	nt	23	nt	nt	nt	nt	nt	nt	nt	nt
O=C(CCCc1ccccc1)c1ccc2c(c1)OCCO2	92*	77*	96*	93*	6	6	97*	94*	95*	97*	102*	91*	67*
Cc1c(O)ccc(C(=O)CN2CCN(c3ccc(F)cc3)CC2)c1O	7	6	8	0	-41	13	nt	nt	nt	nt	nt	nt	nt
c1ccc(OCc2nc3ccccc3s2)cc1	93*	17*	95*	88*	17	1	25*	8	85*	96*	101*	91*	84*
O=C1NC(=O)/C(=C\c2ccc(OCc3cccc(C(=O)O)c3)c(Cl)c2)N1	95*	31*	77*	90*	-179	3	45*	50*	-16	93*	101*	30	71*
CCN(C(=O)COC(=O)CC1CCCCC1)c1c(N)n(Cc2ccccc2)c(=O)[nH]c1=O	20	nt	5	-5	3	nt	nt	nt	nt	nt	nt	nt	nt
O=C(O)c1cc(N/N=C/c2ccc3c(c2)OCO3)ccc1Cl	66*	47*	7	69*	-73	14	83*	54*	3	81*	95*	63*	83*
CCOc1ccc2nc(NC(=O)CSc3cn[nH]n3)sc2c1	67*	19*	1	15	11	13	25*	14*	35	30	50*	41	49
O=[N+]([O-])c1cccc(/C=C/c2ccc3cccc(O)c3n2)c1	13	2	22	-9	28	-2	nt	nt	nt	nt	nt	nt	nt
SMILES	SENP6 block	HSP90 inh	SENP7 inh	SENP8 block-1	SENP8 block-2	Platelet DG rel	HSP90 inh confirm	luciferase ctr	SENP8 confirm	SENP6 conf	SENP7 conf	Casp3 select	Luc interf
Fc1ccc(-n2nnc(-c3cnc4ccccc4c3)n2)cc1	93*	19*	96*	80*	12	6	81*	77*	65*	67*	26	61*	33
CC(c1ccco1)N(C(=O)COc1ccc(Cl)cc1)c1ccccn1 (stereo unspecified)	50*	20*	2	18	-5	nt	0	-10	30	22	18	53*	51*
Cc1ccc(N=Nc2cc(C)ccc2N)cc1	99*	26*	100*	98*	35	70*	63*	61*	99*	100*	103*	97*	96*
Cc1ccc(C(=O)CCC(=O)N(C)CC(=O)Nc2ccccc2Br)cc1	12	-8	6	-2	1	1	nt	nt	nt	nt	nt	nt	nt
CC1CCCC(NC(=S)NC(=O)c2ccco2)C1C (stereo unspecified)	4	nt	-1	-3	13	nt	nt	nt	nt	nt	nt	nt	nt
O=C(/C=C\Nc1ccccn1)c1ccccc1	95*	39*	97*	90*	-209	24	74*	70*	96*	96*	102*	97*	94*
